An excerpt weighted towards active compounds, which were near 1.6% of everything screened.
NPR2 activator = human GC-B receptor activators, primary screen, HEK293 GC-B cells, cGMP TR-FRET, EC30 CNP. Atrial natriuretic peptide receptor 2 (Homo sapiens), P20594. activation, % at 10 µM. 0% at EC30 CNP, 100% saturating CNP. AID 1920062, 2024. 370,000 compounds, 0.11% hits;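 active = activation at 10 µM reaching about 35% in either raw or pattern-adjusted values, limit read from the data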
Rce1 inh = yeast Rce1p protease inhibitors, primary screen, biochemical, fluorescence, cell-free homogeneous. AID 2563, 2010. 290,000 compounds, 0.27% hits. calls only. yeast membranes, quenched prenylated peptide cleavage fluorescence;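 active = fall in fluorescence gain of 50% or more versus controls, with final raw signal at or below 3038400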;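 also: plate controls were neutral control wells for no effect and wells lacking membranes for full effect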
NPR1 activator = GC-A stimulated cGMP production enhancers – HEK293 GC-A cells, cGMP TR-FRET, EC30 ANP, primary screen | Atrial natriuretic peptide receptor 1 (Homo sapiens), P16066 | 0% at EC30 ANP, 100% saturating ANP | activation, % at 10 µM | 370,000 compounds, 0.14% hits; in the data active = activation above about 40%
Target sequence (P16066 whole entry, looked up): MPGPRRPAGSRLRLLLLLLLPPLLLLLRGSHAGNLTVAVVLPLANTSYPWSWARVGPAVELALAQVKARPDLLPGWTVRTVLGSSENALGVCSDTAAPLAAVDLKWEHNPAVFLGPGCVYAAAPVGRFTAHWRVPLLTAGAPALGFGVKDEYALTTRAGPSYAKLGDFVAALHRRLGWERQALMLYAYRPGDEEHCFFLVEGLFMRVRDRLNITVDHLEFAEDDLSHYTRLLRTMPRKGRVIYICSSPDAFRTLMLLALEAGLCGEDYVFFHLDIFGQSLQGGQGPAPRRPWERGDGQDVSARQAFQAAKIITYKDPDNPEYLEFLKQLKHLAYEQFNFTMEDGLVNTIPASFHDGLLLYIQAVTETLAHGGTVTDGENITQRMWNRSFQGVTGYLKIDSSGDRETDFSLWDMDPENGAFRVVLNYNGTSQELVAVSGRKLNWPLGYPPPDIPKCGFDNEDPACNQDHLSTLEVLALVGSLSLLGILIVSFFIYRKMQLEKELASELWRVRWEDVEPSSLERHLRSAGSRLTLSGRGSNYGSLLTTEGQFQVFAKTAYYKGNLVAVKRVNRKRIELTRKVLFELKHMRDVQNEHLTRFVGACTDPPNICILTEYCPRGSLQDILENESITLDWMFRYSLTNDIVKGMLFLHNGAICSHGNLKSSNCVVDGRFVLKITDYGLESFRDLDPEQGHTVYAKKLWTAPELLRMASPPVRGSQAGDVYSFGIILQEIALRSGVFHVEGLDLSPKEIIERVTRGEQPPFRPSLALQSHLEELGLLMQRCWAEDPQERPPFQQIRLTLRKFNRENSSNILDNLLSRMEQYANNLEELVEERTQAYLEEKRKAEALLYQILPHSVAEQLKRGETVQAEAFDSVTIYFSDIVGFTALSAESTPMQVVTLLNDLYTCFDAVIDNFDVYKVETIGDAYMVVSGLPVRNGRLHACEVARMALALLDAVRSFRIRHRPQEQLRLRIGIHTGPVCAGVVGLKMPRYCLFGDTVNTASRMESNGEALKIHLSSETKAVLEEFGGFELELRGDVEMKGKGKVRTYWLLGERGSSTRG
Efflux pump inh = inhibitors of Candida efflux pumps in yeast, primary screen, S. cerevisiae, Nile Red, multiplex; S. cerevisiae Candida pump triplex; inhibition, % at 10 µM; AID 485275, 2010; 330,000 compounds, 0.44% hits;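 active = plate passing quality check with inhibition over a set limit, or well fluorescence over plate mean plus 4 SD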;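 also: Nile Red retained in pooled yeast measured as flow cytometry median fluorescence; 0% = buffer negative control and 100% = Enniatin B positive control; higher means more Nile Red kept so more efflux inhibition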
V-ATPase pH = regulators of yeast V-ATPase proton pumping, primary screen, pHLuorin cytosolic pH fluorescence. S. cerevisiae. response, % at 10 µM. 350,000 compounds, 0.37% hits; in the data active = response mostly above about 7.3%, no sharp cut-off; inactive = mostly below about 5.4%; also: actives read high
NSD2 HMT inh = NSD2 histone methyltransferase inhibitors, primary screen, biochemical, AlphaScreen, single concentration, set 2; NSD2 peptide methylation, 120 min; inhibition, % at 12.5 µM; 310,000 compounds, 0.54% hits; in the data active = inhibition above about 50%
Alpha artifact = AlphaScreen signal interference with preloaded methylated product, dose response, artefact control for NSD2 inhibitor project, biochemical, cherry-picked samples | AC35, µM (top dose mostly 10 µM), inactives show at the highest dose activity change, negative = signal loss | shares compounds with NSD2 HMT inh | AID 1053174, 2014 | AlphaScreen artifact counterscreen, preloaded methylated H4 peptide | 1,500 compounds, 9.4% hits; call rule not given here
* hit, by the source's call; i = inactive; x = not tested or not shown.

SMILES | NPR2 activator | Rce1 inh | NPR1 activator | Efflux pump inh | V-ATPase pH | NSD2 HMT inh | Alpha artifact
Cc1ccc(NC(=S)NNC(=O)CSc2nnc(-c3ccc(C)cc3)n2C2CCCCC2)cc1 | 0 | x | 3 | x | x | x | x
CCOC(=O)[C@]12CCCCC/C=C\1N(Cc1ccc(OC)cc1)C(=O)[C@H]2CC(=O)N1CCC(c2ccccc2)CC1 | 7 | x | -2 | x | x | x | x
CCOc1ccc(S(=O)(=O)Nc2ccc(O)c(Sc3ncn[nH]3)c2)cc1 | -1 | i | -4 | 0 | 1 | 1 | x
COC(=O)C[C@H]1CC[C@@H]2[C@@H](COc3ccc(NC(=O)c4ccno4)cc3C(=O)N2C)O1 | 0 | x | 2 | x | x | x | x
Cc1c(N=C2C=CC(=O)c3ccccc32)c(=O)n(-c2ccccc2)n1C | 3 | i | 73* | x | 2 | 89* | -8%
CC(=O)Nc1ccc(C(CCCc2ccccc2)C2=CCCCC2)cc1 (stereo not given) | 5 | x | 0 | x | x | x | x
C/C(=N\O)C(C)Oc1ccc(Cl)cc1 (stereo not given) | 1 | i | 2 | 0 | -5 | 65* | 2%
CCOC(=O)C1CCCN(C(=O)c2ccc(S(=O)(=O)Nc3ccccc3OC)cc2)C1 (stereo not given) | 1 | x | -7 | 0 | -2 | 54* | 2%
C[n+]1c(/C=C/c2ccc(O)cc2)ccc2ccccc21 | -7 | i | -8 | 0 | 3 | 19 | x
O=C(Nc1ccccc1)Nc1ncc([N+](=O)[O-])s1 | 10 | x | 8 | x | 0 | 14 | x
CC(C)=CCC/C(C)=C/CC/C(C)=C/CC/C(C)=C/CC1=C(C)C(=O)c2ccccc2C1=O | 3 | i | -3 | 0 | -3 | x | x
CC(C)=CCC1=C(OCC(=O)O)C(=O)c2ccccc2C1=O | 1 | i | -8 | 0 | 1 | 127* | -2%
N/C(=N\OC(=O)Cc1ccccc1)c1cccnc1 | 5 | i | -3 | 1 | -5 | 13 | x
O=C(/C=C/c1ccc(OCCCF)cc1)N1CCN(Cc2ccccc2)CC1 | -2 | i | 9 | 0 | -2 | 70* | -2%
CC(=O)c1c(C)[nH]c(C(=O)Nc2ccc(C)cc2Br)c1C | 0 | i | 1 | 0 | 5 | 72* | -5%
CCN1CCCCC(NC(=O)c2ccccc2)C1=O (stereo not given) | 7 | x | 3 | x | x | x | x
CCCN(CCC)CCCNC(=S)Nc1ccc2nc(N3CCN(CC)CC3)cc(C)c2c1 | 2 | i | 5 | 0 | 2 | 70* | -10%
CCN1/C(=C\C(=S)Nc2ccccc2)Sc2ccccc21 | 1 | i | 2 | 0 | -1 | 7 | x
CC1Cc2ccccc2N1C(=O)COc1cccc(-n2cnnn2)c1 (stereo not given) | 5 | i | 4 | 0 | -5 | 130* | -2%
Cc1ccc(NC(=O)c2cc([N+](=O)[O-])ccc2NCc2cccnc2)cc1Cl | -6 | i | 3 | 0 | -2 | 127* | -7%
CSc1nc(N)nc(N(C)C)n1 | -2 | x | -2 | 0 | -2 | 61* | 1%
COc1ccc(OCC(=O)NNc2c3ccccc3nc3ccccc23)cc1 | 11 | i | 9 | 0 | 2 | 61* | 3%
CC(Nc1ccc2ccccc2c1)C(=O)N/N=C/c1ccncc1 (stereo not given) | 3 | x | -2 | 0 | -4 | 141* | -4%
CN(C)[C@@H]1CCN(c2cccc3c2S(=O)(=O)N2CC[C@@H](C2)O3)C1 | 2 | x | 1 | x | x | x | x
c1ccc(C2CCC3(CC2)CCC3NCc2cccs2)cc1 (stereo not given) | -6 | x | -6 | x | x | x | x
SMILES | NPR2 activator | Rce1 inh | NPR1 activator | Efflux pump inh | V-ATPase pH | NSD2 HMT inh | Alpha artifact
O=C(OCc1cnc(Cl)s1)c1cccs1 | -1 | i | 1 | 0 | -3 | 52* | 2%
COCCNc1c2c(nc3c(-c4ccccc4)c(C)nn13)CCCC2 | -4 | i | 3 | 0 | 1 | -13 | x
Fc1ccc(NC(=S)Nc2ccc3nccnc3c2)cc1 | 1 | i | 3 | 0 | 3 | 105* | -3%
CCOc1ccc2[nH]c3c(NCCN(CC)CC)ncnc3c2c1 | -3 | i | 3 | 0 | 5 | 103* | -4%
CC(=O)c1cc(C)ccc1OC(=O)CCN1C(=O)C2C3c4ccccc4C(c4ccccc43)C2C1=O (stereo not given) | -2 | i | -2 | 0 | -3 | -1 | x
COc1ccc(CCCc2nnc(SCC(=O)Nc3cccc(C)c3)o2)cc1 | -10 | i | -5 | 0 | 1 | 2 | x
CCN(CC)CCCNc1nc2ccccc2c2[nH]c3ccc(OC)cc3c12 | 0 | x | 9 | x | 0 | 56* | -7%
O=C(NCCS(=O)(=O)N1CCN(c2ccccc2)CC1)c1ccc(Br)o1 | 1 | i | -3 | 0 | 1 | -9 | x
CC(C)[C@H](NC(=O)c1ccccc1F)C(=O)NC1CCCCC1 | 9 | x | 3 | 0 | -1 | -2 | x
CCN(CC)C(=O)CC[C@H]1CC[C@]2(CCCN(Cc3ccccn3)C2)O1 | 9 | x | 0 | x | x | x | x
Cc1ccc(-c2cc(C(F)(F)F)n3nc(C(=O)N4CCN5CCCC5C4)cc3n2)cc1 (stereo not given) | 7 | x | 8 | 1 | -5 | 75* | 0%
CC(C)(C)C(=O)COC(=O)c1ccc(N)c([N+](=O)[O-])c1 | 7 | i | 3 | 0 | 0 | -2 | x
O=C1CCC[C@H]2C[C@H](NCc3ccc(F)cc3F)CC[C@]23CCCN13 | 0 | x | -1 | x | x | x | x
O=C(C1CCC1)N1CCc2cc(S(=O)(=O)N3CCCC3)ccc21 | 6 | x | 0 | x | x | -11 | x
COC(=O)c1cc(NC(=O)Nc2cc(OC)ccc2OC)cc(C(=O)OC)c1 | -2 | i | -30 | 0 | -2 | 120* | 3%
CCN(CC)C(=O)CSc1nc2ccccc2c(=O)n1CCC(=O)NCc1ccc(F)cc1 | 3 | i | -1 | 0 | -2 | 121* | 0%
CCOC(=O)C(=O)Nc1nnc(COc2ccccc2)s1 | 7 | i | 3 | 0 | 3 | -1 | x
